Source: PubChem (Broad Institute)
Compounds with a hit are over-represented: about 2.1% of the library has one in this group of screens.
PAX8 reporter: lowers PAX8-driven luciferase in RMG-I cells; 1.2% of 360,000 active; RMG-I TPO-luciferase reporter, SteadyGlo, 24 h; inhibition, % at 12.6 µM; AID 652154;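 active means mean replicate inhibition at least 60% with every replicate also reaching 60%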;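 further: luciferase light reporting Pax8 driven TPO promoter activity; plate controls were median of neutral control wells for no effect and mitoxantrone controls for full effect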
TRPM1 prom inh: inhibitors of MITF-driven TRPM1 promoter in melanoma cells. 0.83% of 330,000 active. inhibition, % at 12.5 µM. SK-MEL-5 TRPM1 promoter luciferase, 24 h. AID 488899;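 active means mean inhibition across replicates of 60% or more, whatever share of single replicates reaches that level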
aSyn 5UTR inh: 5' untranslated region of α-synuclein, MLPCN primary screen. AID 1813. inhibition, % (tested at 7.5 µM). 0.82% of 300,000 active. alpha-synuclein 5'UTR reporter, inhibitor activity; in the data active means inhibition above about 60%;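 further: H4 neuroglioblastoma cells stably carrying SNCA 5'UTR luciferase fusion; 0% = DMSO wells and 100% = positive control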
LMP1 NFkB inh: reduces LMP1-driven NF-kappaB luciferase signal. LMP1-induced NF-kappaB luciferase reporter cells, luminescence. inhibition, % at 12.5 µM. 0.69% of 350,000 active; in the data active means inhibition above about 41%;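 further: 0% = neutral control wells and 100% = reference inhibitor control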
Shn3 3UTR inh: inhibitors of Schnurri-3 3'UTR reporter in osteoblasts | Clone20 osteoblast Shn3 3'UTR firefly luciferase, 24 h | inhibition, % at 12.5 µM | 0.52% of 360,000 active;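 active means mean inhibition of at least 75% with every replicate also reaching 75%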;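 further: 0% = median of neutral control wells and 100% = pilot-screen positive control compound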
* hit, by the source's call; x = no result shown.

SMILES	PAX8 reporter	TRPM1 prom inh	aSyn 5UTR inh	LMP1 NFkB inh	Shn3 3UTR inh
CCn1c(COc2ccccc2C)nnc1SCC(=O)O	5	-1	-4	-5	-28
COc1ccc(-c2cc(CNc3nc(NC(C)C)nc4cc(-c5ccccc5)sc34)on2)cc1	104*	x	x	x	71
Cc1ccc(C(=O)COC(=O)COc2ccccc2[N+](=O)[O-])s1	-8	x	x	3	-8
CC(=O)Nc1ccc(SC[C@H](Cc2ccccc2)N2CCN(CC(C)C)CCC2=O)cc1	4	2	10	7	7
O=C(Nc1ccc(-c2nc3ccccc3o2)cc1)c1ccc(N2CCOCC2)c([N+](=O)[O-])c1	x	30	-13	5	91*
O=C(c1cc(-c2ccncc2)nc2c(Cl)cccc12)N1CCN(c2ccccc2F)CC1	56	28	99*	-3	3
C[C@@H]1CN([C@H](C)CO)S(=O)(=O)c2ccc(C#Cc3cccnc3)cc2O[C@H]1CN(C)C(=O)Nc1ccc2c(c1)OCO2	-1	x	x	x	x
CC(=O)c1cccc(NC(=O)CSc2ncc(C(=O)Nc3ccccc3)c(=O)n2C)c1	25	64*	-12	-5	-12
Oc1c(I)cc(Cl)c2cccnc12	79*	19	-19	3	-7
Cc1ccc(S(=O)c2snnc2C)cc1 (stereo not drawn)	-19	17	-66	-1	-3
Cc1ccc(C(C)C)c(OCC(=O)Nc2ccc3c(c2)nc(CCN2CCCCC2)n3C)c1	83*	95*	110*	-8	2
O=C(c1ccccc1)c1cc([N+](=O)[O-])ccc1N1CCCC1	7	9	15	-5	4
CN(Cc1ccco1)C(=O)c1cc2c(s1)-c1ccc(Cl)cc1S(=O)(=O)C2	8	0	-2	1	-13
C[C@@H]1CN([C@@H](C)CO)C(=O)c2cc(NC(=O)Nc3ccccc3)ccc2O[C@@H](C)CCCCO[C@@H]1CN(C)Cc1ccc2c(c1)OCO2	-4	x	x	x	x
COc1ccc(C2CC(c3cccs3)=NN2C(=O)CCC(=O)O)cc1 (stereo not drawn)	-1	3	-16	0	-30
N#C/C(=C(\O)Cc1ccccc1)c1nc2ccccc2[nH]1	x	4	-22	6	90*
Cc1ccc(S(=O)(=O)Nc2ccc3c(c2)C(=O)N([C@@H](C)CO)C[C@H](C)[C@@H](CN(C)C(=O)Nc2cccc4ccccc24)OCCCC[C@H](C)O3)cc1	70*	x	x	x	x
CC(=O)NC(c1ccccc1)c1cc(Cl)c2cccnc2c1O (stereo not drawn)	85*	23	42	35	69
CN1[C@@H]2c3ccc(-c4ccncc4)c(=O)n3C[C@@H]2[C@@H](CO)[C@@H]1C(=O)N1CCc2ccccc2C1	0	x	x	x	x
CCOC(=O)c1c(C)[nH]c(C)c1C(=O)CSc1nc2ccccc2n1CC	2	1	16	4	-3
Cc1ccc(Cn2c(=N)n(CC(=O)c3ccc([N+](=O)[O-])cc3)c3ccccc32)cc1	x	98*	16	-1	9
O=C(NCc1ccccc1)c1ccc(N2CCC3(CC2)CC(c2ccccc2)=NO3)c([N+](=O)[O-])c1	7	3	-1	13	46
CC(=O)c1ccc(NC(=O)c2ccc([N+](=O)[O-])o2)cc1	25	18	-355	-36	-66
Cc1ccc(-c2cc(C(=O)N/N=C/c3c[nH]c4ccccc34)[nH]n2)cc1	-4	-8	78*	-3	-6
CN(Cc1cccc(F)c1)C(=O)c1cc(=O)[nH]c2ccccc12	-5	-1	2	-7	4
SMILES	PAX8 reporter	TRPM1 prom inh	aSyn 5UTR inh	LMP1 NFkB inh	Shn3 3UTR inh
O=C(NCc1ccccc1)C(=O)Nc1cccc(C(=O)O)c1	59	63*	74*	67*	30
C[C@@H]1CN([C@@H](C)CO)C(=O)Cc2cc(NC(=O)Nc3ccc(C(F)(F)F)cc3)ccc2O[C@H]1CN(C)Cc1ccc(Oc2ccccc2)cc1	94*	x	x	x	x
CC(=O)Nc1ccc(C(=O)CSc2cc(C)c3cccc(C)c3n2)cc1	123*	-1	10	1	-1
O=C(C[C@H]1CC[C@H]2[C@@H](COC[C@H](O)CN2Cc2cccc(C(F)(F)F)c2)O1)NCc1ccc(Cl)cc1	70*	x	x	x	x
COC(=O)c1c(NC(=O)c2ccccc2)sc2c1CC(C)(C)NC2(C)C	-7	-3	4	-3	-4
Cc1ccc2ccc(C(Nc3ccccc3)c3ccc(Cl)cc3)c(O)c2n1 (stereo not drawn)	53	x	x	x	x
O=C1/C(=C/c2ccc([N+](=O)[O-])cc2)C=C(c2ccccc2)N1c1ccc(O)cc1	x	68*	16	38	20
CC(C)C(=O)N1CCN(c2ccc(NC(=O)c3ccc([N+](=O)[O-])o3)cc2Cl)CC1	88*	85*	x	-37	96*
COc1ccc(S(=O)(=O)Nc2ccc3c(c2)C(=O)N([C@@H](C)CO)C[C@H](C)[C@H](CN(C)Cc2ccc(Cl)c(Cl)c2)OCCCC[C@@H](C)O3)cc1	55	x	x	x	x
C[C@H]1CCCCO[C@@H](CN(C)Cc2ccc(C(F)(F)F)cc2)[C@@H](C)CN([C@@H](C)CO)C(=O)c2cc(NC(=O)Nc3ccc(F)cc3)ccc2O1	105*	x	x	x	x
Cc1ccnc(N/C=C(/NC(=O)c2ccccc2)C(=O)N/N=C\c2ccc(F)cc2)n1	x	41	15	58*	94*
COc1ccccc1/C=N/NC(=O)c1c(-c2ccccc2)noc1C	-7	-5	15	-4	-13
Cc1ccc(C(C(=O)NCc2ccccc2)N(Cc2cccs2)C(=O)c2ccc3c(c2)OCCO3)cc1 (stereo not drawn)	45	8	-10	-3	45
O=C(Nc1ccc(F)c(F)c1)c1ccc(F)c(S(=O)(=O)N2CCC3(CC2)OCCO3)c1	23	6	-27	-5	84*
C[C@H]1CCCCO[C@H](CN(C)C(=O)Nc2cccc3ccccc23)[C@@H](C)CN([C@@H](C)CO)C(=O)c2cc(NS(=O)(=O)c3ccccc3)ccc2O1	72*	x	x	x	x
O=C(Nc1cccc(Cl)c1)N[C@@H]1CC[C@H](CCNC(=O)C2CCCC2)O[C@H]1CO	10	x	x	x	x
O=c1[nH]c(CCl)nc2cc(-c3ccc(F)cc3)sc12	-56	-3	29	18	-44
O=C(O)c1ccc(S(=O)(=O)NN=Cc2c[nH]c3ccccc23)cc1	34	x	x	-7	6
CCOc1ccc(-c2nc(CSCC(=O)N3CCN(c4cccc(OC)c4)CC3)c(C)o2)cc1	38	x	68*	13	41
C/C(=N/OC(=O)c1cccc(Cl)c1)c1nccs1	-6	-7	-5	-4	-11
CCCC(=O)Nc1nnc(CCOC)s1	-13	2	-9	1	-9
C/C(=N\NC(=O)c1cc(C)nc2ccccc12)c1ccncc1	1	-1	-12	-1	6
N#CC(C#N)=C1C=CC=CN1/C(=C\c1ccccc1)C(=O)c1cccs1	9	47	-9	8	-53
Cc1ccc(CSc2nnc(SCC(=O)N/N=C/C=C/c3ccco3)s2)cc1	-19	10	52	-1	-7
